This is part of a sample that, as a whole, favours compounds with a hit. Of some 83,000 tested, about 20% had one in any assay.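 48-hour exposure, single concentration, 96-well plates; percent growth endpoint where 0 means no net growth. Active: below 10.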 The source made the active and inactive calls.
Tests used:
Assay in all cases: NCI-60 one-dose screen, 48 h (100 = growth as untreated, 0 = no growth, -100 = all killed)
Conditions in all cases: 10 µM unless noted
SR leukemia = tested on: SR leukemia
RPMI-8226 leukemia = tested on: RPMI-8226 leukemia
OVCAR-8 ovarian = tested on: OVCAR-8 ovarian
OVCAR-5 ovarian = tested on: OVCAR-5 ovarian
OVCAR-4 ovarian = tested on: OVCAR-4 ovarian
SK-OV-3 ovarian = tested on: SK-OV-3 ovarian
IGROV1 ovarian = tested on: IGROV1 ovarian
OVCAR-3 ovarian = tested on: OVCAR-3 ovarian
HS 578T breast = tested on: HS 578T breast
NCI/ADR-RES ovarian = tested on: NCI/ADR-RES ovarian

Measured: growth

CC1=C(C)C(=O)C(NCCN2CCOCC2)=C(Br)C1=O
active: OVCAR-5 ovarian 4% | OVCAR-4 ovarian -67.4% | OVCAR-3 ovarian -26.9%
inactive: SR leukemia 55.9% | RPMI-8226 leukemia 58.6% | OVCAR-8 ovarian 16.3% | SK-OV-3 ovarian 87.5% | IGROV1 ovarian 31.4% | HS 578T breast 60.4% | NCI/ADR-RES ovarian 86.4%

O=C1/C(=C/C=C/c2ccco2)SC(=S)N1CC(=S)C1C=CS(=O)(=O)C1 (stereo not given)
inactive: SR leukemia 39% | RPMI-8226 leukemia 63.9% | OVCAR-8 ovarian 97.1% | OVCAR-5 ovarian 100% | OVCAR-4 ovarian 96.1% | SK-OV-3 ovarian 105% | IGROV1 ovarian 92.7% | OVCAR-3 ovarian 65.9% | HS 578T breast 109% | NCI/ADR-RES ovarian 95.8%

NC(=O)c1ccc(-c2ccc3ncnc(N4CCc5cc(F)c(Cl)cc54)c3c2)cn1
active: IGROV1 ovarian 2.18%
inactive: SR leukemia 15.2% | RPMI-8226 leukemia 48.5% | OVCAR-8 ovarian 71.1% | OVCAR-5 ovarian 73.5% | OVCAR-4 ovarian 88.7% | SK-OV-3 ovarian 101% | OVCAR-3 ovarian 64.8% | HS 578T breast 55.4% | NCI/ADR-RES ovarian 74.6%

O=C1Nc2ccc(F)cc2/C1=C/C(=O)c1cc2ccccc2oc1=O
inactive: SR leukemia 42.1% | RPMI-8226 leukemia 78.8% | OVCAR-8 ovarian 105% | OVCAR-5 ovarian 113% | OVCAR-4 ovarian 89.1% | SK-OV-3 ovarian 88.7% | IGROV1 ovarian 105% | OVCAR-3 ovarian 85.9% | HS 578T breast 101% | NCI/ADR-RES ovarian 103%

O=C1/C(=C/c2cnc(-c3ccccc3)s2)SC(=S)N1Cc1ccc2c(c1)OCO2
inactive: SR leukemia 67.5% | RPMI-8226 leukemia 110% | OVCAR-8 ovarian 67.6% | OVCAR-5 ovarian 99.4% | OVCAR-4 ovarian 77.5% | SK-OV-3 ovarian 35.6% | IGROV1 ovarian 64.2% | OVCAR-3 ovarian 97.6% | HS 578T breast 31.5% | NCI/ADR-RES ovarian 77.2%

COc1ccc(-c2cc(C(=O)Oc3ccc(C=O)cc3OC)nn2-c2ccc(S(C)(=O)=O)cc2)cc1
inactive: SR leukemia 84.9% | RPMI-8226 leukemia 70.4% | OVCAR-8 ovarian 103% | OVCAR-5 ovarian 125% | OVCAR-4 ovarian 89.7% | SK-OV-3 ovarian 122% | IGROV1 ovarian 112% | OVCAR-3 ovarian 93.4% | HS 578T breast 112% | NCI/ADR-RES ovarian 101%

Cn1cc(-c2cc(N)n3nc(-c4c[nH]c5ccc(Cl)cc45)cc3n2)c2cc(Br)cnc21
inactive: SK-OV-3 ovarian 65.1%
active: SR leukemia -40.9% | RPMI-8226 leukemia -43.6% | OVCAR-8 ovarian -60.1% | OVCAR-5 ovarian -61.2% | OVCAR-4 ovarian -54% | IGROV1 ovarian -49.3% | OVCAR-3 ovarian -81% | HS 578T breast -16.2% | NCI/ADR-RES ovarian -54.7%

CC(=O)c1c2c(c3ccc4c5ccccc5ccc4n13)C(=O)c1ccccc1C2=O
inactive: SR leukemia 77.4% | RPMI-8226 leukemia 101% | OVCAR-8 ovarian 89.2% | OVCAR-5 ovarian 115% | OVCAR-4 ovarian 85.4% | SK-OV-3 ovarian 97.1% | IGROV1 ovarian 84.5% | OVCAR-3 ovarian 108% | HS 578T breast 82.2% | NCI/ADR-RES ovarian 96.3%

N#CC1=C(c2cccs2)Nc2c(c(-c3ccccc3)nn2-c2ccccc2)C12C(=O)Nc1ccccc12 (stereo not given)
inactive: RPMI-8226 leukemia 34.5% | OVCAR-8 ovarian 24.2% | OVCAR-5 ovarian 57.7% | OVCAR-4 ovarian 29.2% | SK-OV-3 ovarian 28.4% | IGROV1 ovarian 50.7% | OVCAR-3 ovarian 12.7% | NCI/ADR-RES ovarian 61.6%
active: SR leukemia 1.46% | HS 578T breast 4.59%

O=C(Nc1ccc(-c2ccc3c(c2)NC(=O)/C3=C\c2ccc[nH]2)cc1)Nc1ccc(Cl)c(Cl)c1
inactive: SR leukemia 16% | RPMI-8226 leukemia 41.1% | OVCAR-8 ovarian 55.6% | OVCAR-5 ovarian 67.9% | OVCAR-4 ovarian 37.6% | SK-OV-3 ovarian 94.7% | IGROV1 ovarian 65.7% | OVCAR-3 ovarian 12.9% | HS 578T breast 45.9% | NCI/ADR-RES ovarian 51.4%

CS(=O)(=O)Nc1cncc(-c2ccc3ncnc(NCc4ccccc4)c3c2)c1
active: SR leukemia 6.25% | IGROV1 ovarian 4.57% | HS 578T breast -5.05%
inactive: RPMI-8226 leukemia 52% | OVCAR-8 ovarian 49.2% | OVCAR-5 ovarian 42.6% | OVCAR-4 ovarian 44.8% | SK-OV-3 ovarian 67.6% | OVCAR-3 ovarian 33.6% | NCI/ADR-RES ovarian 89%

Cc1ccc(C2CC(c3ccc(S(=O)(=O)NCCNc4nc(N(C)C)nc(N5CCOCC5)n4)cc3)=Nc3c(N)nc(N)nc3N2)cc1 (stereo not given)
inactive: RPMI-8226 leukemia 23.4% | OVCAR-8 ovarian 56.3% | OVCAR-5 ovarian 90% | OVCAR-4 ovarian 55.7% | SK-OV-3 ovarian 77.2% | IGROV1 ovarian 50.2% | OVCAR-3 ovarian 64.9% | HS 578T breast 47.8% | NCI/ADR-RES ovarian 89.3%
active: SR leukemia 1.45%

O=C(CSc1nnc(-c2ccc(-c3nc4ccc(Cl)cc4[nH]3)cc2)o1)Nc1ccc(Cl)cc1
inactive: OVCAR-5 ovarian 49.3% | OVCAR-4 ovarian 19.1% | SK-OV-3 ovarian 81.1% | IGROV1 ovarian 51.2% | HS 578T breast 14.1% | NCI/ADR-RES ovarian 11.4%
active: SR leukemia 0.703% | RPMI-8226 leukemia 8.59% | OVCAR-8 ovarian -31.3% | OVCAR-3 ovarian 5.34%
